Source: PubChem BioAssay AID1159580 (chemical genetic matrix, 2015)
Out of some 5,500 compounds screened, about 2,000 (36%) were called active. Roughly 18% stayed inconclusive and do not appear here. No stated cut-off is given here; in the data, active means normalized growth mostly below about 0.91 (no sharp cut-off); inconclusive means no clear call, values can overlap the other calls; inactive means mostly above about 0.92. The list shows a part of the results.

Assay: chemical genetic growth profiling, strain panel (AID 1159580);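 further: tested at 20 µM; growth read once vehicle control cultures reached saturation at 30 °C; 1 = growth at the plate median or of vehicle wells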
Settings: growth OD
[1] = S. cerevisiae deletion strains, locus YAL013W, strain DEP1, stronger effect = lower value
[2] = S. cerevisiae deletion strains, locus YBR229C, strain ROT2, stronger effect = lower value
[3] = S. cerevisiae deletion strains, locus YCL061C, strain MRC1, stronger effect = lower value
[4] = S. cerevisiae deletion strains, locus YDL101C, strain DUN1, stronger effect = lower value
[5] = S. cerevisiae deletion strains, locus YDR150W, strain NUM1, stronger effect = lower value
[6] = S. cerevisiae deletion strains, locus YEL061C, strain CIN8, stronger effect = lower value
[7] = S. cerevisiae deletion strains, locus YGR078C, strain PAC10, stronger effect = lower value
[8] = S. cerevisiae deletion strains, locus YHR030C, strain SLT2, stronger effect = lower value
[9] = S. cerevisiae deletion strains, locus YHR087W, strain rtc3, stronger effect = lower value
[10] = S. cerevisiae deletion strains, locus YJL187C, strain SWE1, stronger effect = lower value
[11] = S. cerevisiae deletion strains, locus YJR043C, strain POL32, stronger effect = lower value
[12] = S. cerevisiae deletion strains, locus YJR075W, strain HOC1, stronger effect = lower value
[13] = S. cerevisiae deletion strains, locus YLR039C, strain RIC1, stronger effect = lower value
[14] = S. cerevisiae deletion strains, locus YLR058C, strain SHM2 (second series), stronger effect = lower value
[15] = S. cerevisiae deletion strains, locus YLR085C, strain ARP6, stronger effect = lower value
[16] = S. cerevisiae deletion strains, locus YLR262C, strain YPT6, stronger effect = lower value
[17] = S. cerevisiae deletion strains, locus YML094W, strain GIM5, stronger effect = lower value
[18] = S. cerevisiae deletion strains, locus YMR219W, strain ESC1, stronger effect = lower value
[19] = S. cerevisiae deletion strains, locus YMR263W, strain SAP30, stronger effect = lower value
[20] = S. cerevisiae deletion strains, locus YMR307W, strain GAS1, stronger effect = lower value
[21] = S. cerevisiae deletion strains, locus YNL153C, strain GIM3, stronger effect = lower value
[22] = S. cerevisiae deletion strains, locus YNL298W, strain CLA4 (second series), stronger effect = lower value
[23] = S. cerevisiae deletion strains, locus YNL322C, strain KRE1, stronger effect = lower value
[24] = S. cerevisiae deletion strains, locus YNR030W, strain Alg12, stronger effect = lower value
[25] = S. cerevisiae deletion strains, locus YPL055C, strain LGE1, stronger effect = lower value
[26] = S. cerevisiae deletion strains, locus YPL241C, strain CIN2, stronger effect = lower value
[27] = S. cerevisiae deletion strains, locus YPR135W, strain CTF4, stronger effect = lower value
[28] = S. cerevisiae deletion strains, locus YDL134C, strain PPH21, stronger effect = lower value
[29] = S. cerevisiae strains, strain wild type, stronger effect = lower value

Measured: normalized growth

Cc1onc(-c2ccccc2Cl)c1C(=O)N1CCCN2C(=O)c3ccccc3C21 (stereo unspecified)
inactive: [1] 1 | [2] 0.989 | [3] 0.985 | [4] 0.963 | [5] 0.971 | [6] 1.01 | [7] 0.994 | [8] 0.942 | [9] 0.987 | [10] 1.01 | [11] 0.968 | [12] 1.03 | S. cerevisiae deletion strains, locus YKL190W, strain CNB1, stronger effect = lower value 1 | [13] 0.995 | [14] 0.985 | [15] 1.01 | [16] 0.995 | [17] 1 | [18] 1.01 | [19] 0.999 | [20] 0.992 | S. cerevisiae deletion strains, locus YNL128W, strain TEP1, stronger effect = lower value 0.991 | [21] 0.972 | [22] 0.998 | [23] 1 | [24] 0.993 | [25] 1.01 | [26] 0.987 | [27] 0.931

CCCCC(=O)O[C@]1(C(=O)CO)CCC2C3CCC4=CC(=O)CC[C@]4(C)C3[C@@H](O)C[C@@]21C (stereo partly specified)
inactive: S. cerevisiae deletion strains, locus YAL021C, strain ccr4, stronger effect = lower value 0.974 | S. cerevisiae deletion strains, locus YAL026C, strain drs2, stronger effect = lower value 0.982 | S. cerevisiae deletion strains, locus YAL030W, strain snc1, stronger effect = lower value 0.976 | S. cerevisiae deletion strains, locus YBL061C, strain skt5, stronger effect = lower value 0.988 | S. cerevisiae deletion strains, locus YBR009C, strain hhf1, stronger effect = lower value 0.985 | S. cerevisiae deletion strains, locus YBR023C, strain chs3, stronger effect = lower value 0.987 | S. cerevisiae deletion strains, locus YBR171W, strain sec66, stronger effect = lower value 0.976 | S. cerevisiae deletion strains, locus YBR231C, strain swc5, stronger effect = lower value 0.979 | S. cerevisiae deletion strains, locus YBR279W, strain paf1, stronger effect = lower value 0.989 | S. cerevisiae deletion strains, locus YCL011C, strain gbp2, stronger effect = lower value 0.963 | S. cerevisiae deletion strains, locus YCL016C, strain dcc1, stronger effect = lower value 0.981 | [3] 0.983 | S. cerevisiae deletion strains, locus YCL069W, strain vba3, stronger effect = lower value 0.985 | S. cerevisiae deletion strains, locus YCR088W, strain abp1, stronger effect = lower value 0.991 | S. cerevisiae deletion strains, locus YDL005C, strain med2, stronger effect = lower value 0.979 | S. cerevisiae deletion strains, locus YDL040C, strain nat1, stronger effect = lower value 0.981 | S. cerevisiae deletion strains, locus YDR001C, strain nth1, stronger effect = lower value 0.987 | S. cerevisiae deletion strains, locus YDR069C, strain doa4, stronger effect = lower value 0.973 | S. cerevisiae deletion strains, locus YDR137W, strain rgp1, stronger effect = lower value 0.939 | S. cerevisiae deletion strains, locus YDR159W, strain sac3, stronger effect = lower value 0.97 | S. cerevisiae deletion strains, locus YDR195W, strain ref2 0.933 | S. cerevisiae deletion strains, locus YDR297W, strain sur2, stronger effect = lower value 0.981 | S. cerevisiae deletion strains, locus YDR334W, strain swr1, stronger effect = lower value 0.947 | S. cerevisiae deletion strains, locus YDR335W, strain msn5, stronger effect = lower value 0.975 | S. cerevisiae deletion strains, locus YDR392W, strain spt3, stronger effect = lower value 0.968 | S. cerevisiae deletion strains, locus YEL003W, strain gim4, stronger effect = lower value 0.997 | S. cerevisiae deletion strains, locus YEL037C, strain rad23, stronger effect = lower value 0.97 | S. cerevisiae deletion strains, locus YEL061C, strain CIN8 (second series), stronger effect = lower value 0.98 | S. cerevisiae deletion strains, locus YER015W, strain faa2, stronger effect = lower value 0.972 | S. cerevisiae deletion strains, locus YER016W, strain bim1, stronger effect = lower value 0.974 | S. cerevisiae deletion strains, locus YER111C, strain swi4, stronger effect = lower value 0.981 | S. cerevisiae deletion strains, locus YER155C, strain BEM2 (second series), stronger effect = lower value 0.981 | S. cerevisiae deletion strains, locus YFR010W, strain ubp6, stronger effect = lower value 0.957 | S. cerevisiae deletion strains, locus YGL167C, strain pmr1, stronger effect = lower value 0.976 | S. cerevisiae deletion strains, locus YGL173C, strain kem1, stronger effect = lower value 0.964 | S. cerevisiae deletion strains, locus YGL227W, strain vid30, stronger effect = lower value 0.984 | S. cerevisiae deletion strains, locus YGL240W, strain doc1, stronger effect = lower value 0.973 | S. cerevisiae deletion strains, locus YGL253W, strain hxk2, stronger effect = lower value 0.976 | S. cerevisiae deletion strains, locus YHR013C, strain ard1, stronger effect = lower value 0.972 | S. cerevisiae deletion strains, locus YHR027C, strain rpn1, stronger effect = lower value 0.974 | [8] 0.987 | S. cerevisiae deletion strains, locus YHR079C, strain IRE1, stronger effect = lower value 0.994 | S. cerevisiae deletion strains, locus YHR142W, strain chs7, stronger effect = lower value 0.941 | S. cerevisiae deletion strains, locus YJL092W, strain hpr5, stronger effect = lower value 0.984 | S. cerevisiae deletion strains, locus YJL095W, strain BCK1 (second series), stronger effect = lower value 0.976 | S. cerevisiae deletion strains, locus YJL095W, strain BCK1, stronger effect = lower value 0.998 | S. cerevisiae deletion strains, locus YJL115W, strain asf1, stronger effect = lower value 0.952 | S. cerevisiae deletion strains, locus YJL129C, strain trk1, stronger effect = lower value 0.954 | S. cerevisiae deletion strains, locus YJL154C, strain vps35, stronger effect = lower value 0.982 | S. cerevisiae deletion strains, locus YJL164C, strain tpk1, stronger effect = lower value 0.984 | S. cerevisiae deletion strains, locus YJL166W, strain qcr8, stronger effect = lower value 0.985 | [10] 0.992 | S. cerevisiae deletion strains, locus YJR066W, strain TOR1, stronger effect = lower value 0.943 | S. cerevisiae deletion strains, locus YKL160W, strain elf1, stronger effect = lower value 0.983 | S. cerevisiae deletion strains, locus YKR026C, strain gcn3, stronger effect = lower value 0.969 | S. cerevisiae deletion strains, locus YKR091W, strain srl3, stronger effect = lower value 0.98 | S. cerevisiae deletion strains, locus YLL001W, strain dnm1, stronger effect = lower value 0.96 | S. cerevisiae deletion strains, locus YLL026W, stronger effect = lower value 0.975 | S. cerevisiae deletion strains, locus YLL041C, strain sdh2, stronger effect = lower value 0.979 | S. cerevisiae deletion strains, locus YLR027C, strain aat2, stronger effect = lower value 0.978 | S. cerevisiae deletion strains, locus YLR113W, strain HOG1, stronger effect = lower value 0.986 | S. cerevisiae deletion strains, locus YLR221C, strain rsa3, stronger effect = lower value 0.988 | S. cerevisiae deletion strains, locus YLR258W, strain gsy2, stronger effect = lower value 0.989 | S. cerevisiae deletion strains, locus YLR262C, strain YPT6 (second series), stronger effect = lower value 0.966 | S. cerevisiae deletion strains, locus YLR320W, strain mms22, stronger effect = lower value 0.977 | S. cerevisiae deletion strains, locus YLR342W, strain FKS1, stronger effect = lower value 0.981 | S. cerevisiae deletion strains, locus YLR357W, strain rsc2, stronger effect = lower value 0.971 | S. cerevisiae deletion strains, locus YLR370C, strain arc18, stronger effect = lower value 0.981 | S. cerevisiae deletion strains, locus YLR384C, strain iki3, stronger effect = lower value 0.979 | S. cerevisiae deletion strains, locus YML120C, strain ndi1, stronger effect = lower value 0.973 | S. cerevisiae deletion strains, locus YMR058W, strain fet3, stronger effect = lower value 0.974 | S. cerevisiae deletion strains, locus YMR125W, strain sto1, stronger effect = lower value 0.961 | S. cerevisiae deletion strains, locus YMR129W, stronger effect = lower value 0.979 | S. cerevisiae deletion strains, locus YMR205C, strain PFK2, stronger effect = lower value 0.997 | S. cerevisiae deletion strains, locus YMR231W, strain pep5, stronger effect = lower value 0.98 | S. cerevisiae deletion strains, locus YNL071W, strain lat1, stronger effect = lower value 0.979 | S. cerevisiae deletion strains, locus YNL183C, strain NPR1, stronger effect = lower value 0.942 | S. cerevisiae deletion strains, locus YNL209W, strain ssb2, stronger effect = lower value 0.98 | S. cerevisiae deletion strains, locus YNL248C, strain rpa49, stronger effect = lower value 0.946 | S. cerevisiae deletion strains, locus YNL322C, strain KRE1 (second series), stronger effect = lower value 0.959 | S. cerevisiae deletion strains, locus YNR049C, strain mso1, stronger effect = lower value 0.98 | S. cerevisiae deletion strains, locus YOR001W, strain rrp6, stronger effect = lower value 0.98 | S. cerevisiae deletion strains, locus YOR070C, strain gyp1, stronger effect = lower value 0.994 | S. cerevisiae deletion strains, locus YOR080W, strain dia2, stronger effect = lower value 0.975 | S. cerevisiae deletion strains, locus YOR083W, strain WHI5, stronger effect = lower value 0.98 | S. cerevisiae deletion strains, locus YOR106W, strain vam3, stronger effect = lower value 0.977 | S. cerevisiae deletion strains, locus YOR231W, strain MKK1, stronger effect = lower value 0.976 | S. cerevisiae deletion strains, locus YOR265W, strain rbl2, stronger effect = lower value 0.977 | S. cerevisiae deletion strains, locus YOR270C, strain vph1, stronger effect = lower value 0.869 | S. cerevisiae deletion strains, locus YOR290C, strain snf2, stronger effect = lower value 0.991 | S. cerevisiae deletion strains, locus YPL051W, strain arl3, stronger effect = lower value 1 | S. cerevisiae deletion strains, locus YPL078C, strain atp4, stronger effect = lower value 0.971 | S. cerevisiae deletion strains, locus YPL106C, strain sse1, stronger effect = lower value 0.957 | S. cerevisiae deletion strains, locus YPL240C, strain hsp82, stronger effect = lower value 0.972 | S. cerevisiae deletion strains, locus YPL256C, strain CLN2, stronger effect = lower value 0.972

COc1ccccc1N1CCN(CCCCNS(=O)(=O)c2cccc3c(N(C)C)cccc23)CC1
inactive: [1] 0.944 | S. cerevisiae deletion strains, locus YAL040C, strain CLN3, stronger effect = lower value 0.979 | S. cerevisiae deletion strains, locus YCL061C, strain MRC1 (second series), stronger effect = lower value 0.976 | S. cerevisiae deletion strains, locus YDR363W, strain ESC2, stronger effect = lower value 0.939 | S. cerevisiae deletion strains, locus YER002W, strain NOP16, stronger effect = lower value 0.999 | [7] 0.997 | [12] 0.955 | [19] 0.979 | [20] 0.994 | [21] 0.989 | S. cerevisiae deletion strains, locus YNL175C, strain NOP13, stronger effect = lower value 1.02 | S. cerevisiae deletion strains, locus YNL197C, strain WHI3, stronger effect = lower value 0.99 | S. cerevisiae deletion strains, locus YNL224C, strain SQS1, stronger effect = lower value 1.04 | [23] 0.951 | S. cerevisiae deletion strains, locus YOR083W, strain WHI5 (second series), stronger effect = lower value 1.02

CCOC(=O)c1cnn(-c2ccc(F)cc2)c1N
inactive: [1] 0.99 | [2] 0.992 | [4] 0.984 | [28] 1 | [5] 0.866 | [6] 0.984 | [7] 0.998 | S. cerevisiae deletion strains, locus YGR229C, strain SMI1, stronger effect = lower value 0.987 | [8] 1.07 | [9] 0.967 | [10] 0.989 | [11] 0.994 | [12] 0.9 | [13] 1.04 | [14] 0.995 | [15] 0.919 | [16] 1.04 | [17] 0.938 | [18] 0.995 | [19] 0.991 | [21] 0.974 | [22] 0.966 | [23] 0.987 | [24] 0.973 | [25] 0.869 | [26] 1.06 | [27] 0.844 | [29] 0.993

NNC(=O)c1cnn(-c2ccc(Cl)cc2)c1C(F)(F)F
inactive: [1] 0.992 | [2] 0.996 | [3] 0.983 | [4] 0.993 | [28] 1.03 | [5] 0.94 | [6] 0.998 | [7] 1.01 | [8] 0.976 | [9] 0.986 | [10] 1 | [11] 0.946 | [12] 1.01 | [13] 0.909 | [14] 1 | [15] 0.976 | [16] 1.01 | [17] 0.967 | [18] 0.998 | [19] 0.977 | [21] 1 | [22] 1.01 | [23] 1 | [24] 1.03 | S. cerevisiae deletion strains, locus YOL006C, strain TOP1, stronger effect = lower value 1.02 | [25] 0.883 | [26] 0.989 | [27] 0.916 | [29] 1.01
